# From PubChem BioAssay (Tox21)
# Results filed as inconclusive are left out. A call without a number means that no potency is given here. Values without a mark were called inactive. Calls of active or inactive are those of the source. The call rests on the fitted dose curve; in most records, active means well fitted cell-killing curve with a large enough effect in the repeat runs; inconclusive means weak or mixed curves; inactive means flat fitted curve, though single readings scatter.
# Assay: qHTS assay to identify small molecule antagonists of the TGF-beta/Smad signaling pathway - cell viability counter screen (AID 1346824); further: nearly all actives have a fitted effect of over 50% in size
# Conditions: SBE-bla HEK293T viability, CellTiter-Glo luminescence; series mostly up to 76.8 µM; viability change, negative = cytotoxic: at the top concentration
# Source text: U.S. Tox21 Program National Center for Advancing Translational Sciences [NCATS] NIH Chemical Genomics Center [NCGC] U.S. Environmental Protection Agency [EPA] National Institutes of Environmental Health Sciences [NIEHS] National Toxicology Program [NTP] U.S. Food and Drug Administration [FDA] Tox21 Assay Overview: Transforming growth factor beta (TGF-beta) superfamily consists of a large number of structurally related dimeric proteins that act as hormones or local mediators in regulating a wide range of biological functions. This superfamily includes TGF-betas themselves, the bone morphogenetic proteins (BMPs) and the activins. These ligands induce oligomerization of serine/threonine receptor kinases and phosphorylate the cytoplasmic signaling molecules of Smad protein family. CellSensor SBE-bla HEK 293T cell line (Life Technologies, Carlsbad, CA), responsive to TGF-beta was used to screen Tox21 10K compound library for identification of agonists/antagonists of the Smad signaling pathway. This cell line contains a beta-lactamase reporter gene under control of the Smad binding element (SBE) stably integrated into HEK 293T cells. Also cytotoxicity of the compounds was tested in parallel by measuring the cell viability using CellTiter-Glo assay system in the same wells.
# Tox21 Assay Protocol Summary: SBE-bla HEK 293T cells were dispensed at 4,000/well in 5 uL of assay medium into black wall/clear-bottom 1536-well plates using a Multidrop Combi (ThermoFisher Scientific, Waltham, MA) dispenser. After the assay plates were incubated at 37 C and 5% CO2 for an overnight, 23 nL of compounds dissolved in DMSO, positive controls or DMSO only was transferred to the assay plate by a Pintool station (Kalypsys, San Diego, CA). Compound transfer was followed by the addition of 1 uL of 0.25 ng/mL TGF-beta1 or assay buffer using two separate tips of Flying Reagent Dispenser (FRD, Aurora Discovery, San Diego, CA). The assay plates were incubated at 37 C and 5% CO2 for 5 hr. One uL of LiveBLAzer B/G FRET substrate (Life Technologies) was added using a Flying Reagent Dispenser (FRD, Aurora Discovery, San Diego, CA) and the plates were incubated at room temperature for 2 hr. Fluorescence intensity (405 nm excitation, 460 nm and 530 nm emissions) was measured using an Envision plate reader (PerkinElmer, Shelton, CT). For cytotoxicity read, 4 uL of CellTiter-Glo reagent (Promega Corporation, Madison, WI) was added to each well of the assay plates using FRD. After 30 min incubation at room temperature, the luminescence intensity was measured using ViewLux plate reader (PerkinElmer).
Compound,Potency,"viability change, negative = cytotoxic"
CCC(O)OCCCOC (stereo not given),inactive,–
COc1ccc(NC(C)=O)cc1N,–,3.39%
Cc1cnc(C(=O)NCCc2ccc(S(=O)(=O)NC(=O)NC3CCCCC3)cc2)cn1,inactive,–
CC(C)(N)CO,inactive,–
CC1=CCC2CC1C2(C)C (stereo not given),inactive,–
CC1=CC(=O)NS(=O)(=O)O1,inactive,–
CCCCC(CC)COC(=O)CS (stereo not given),inactive,–
CC(=O)OCC(=O)[C@@]12N=C(C)O[C@@H]1C[C@H]1[C@@H]3CCC4=CC(=O)C=C[C@]4(C)[C@H]3[C@@H](O)C[C@@]12C,inactive,–
CCCSc1ccc2nc(NC(=O)OC)[nH]c2c1,inactive,–
O=C=NCCCCCCN=C=O,inactive,–
NNc1nncc2ccccc12,inactive,–
CN(C)CCC(c1ccc(Cl)cc1)c1ccccn1 (stereo not given),inactive,–
O=c1[nH]c(=O)n([C@H]2C[C@H](O)[C@@H](CO)O2)cc1Br,inactive,–
Cc1ccc(S(N)(=O)=O)cc1,inactive,–
O=C(CC(C(=O)OC1CCCCC1)S(=O)(=O)O)OC1CCCCC1 (stereo not given),inactive,–
COS(C)(=O)=O,inactive,–
CC(=O)Nc1cccc(O)c1,inactive,–
C#C[C@]1(O)CC[C@H]2[C@@H]3CCC4=CC(=O)CC[C@@H]4[C@H]3CC[C@@]21C,inactive,–
N[C@@H](Cc1cc(I)c(Oc2cc(I)c(O)c(I)c2)c(I)c1)C(=O)O,inactive,–
COc1ccc2cc([C@H](C)C(=O)O)ccc2c1,inactive,–

Compound,Potency,"viability change, negative = cytotoxic"
CCOC(=O)NNc1nncc2ccccc12,inactive,–
C=C(C)C(=O)Nc1ccc(Cl)c(Cl)c1,inactive,–
O=S1(=O)CC=CC1,inactive,–
O=C(O)c1cc(=O)c2c(OCC(O)COc3cccc4oc(C(=O)O)cc(=O)c34)cccc2o1,inactive,–
CCCCCC/C(C=O)=C\c1ccccc1,inactive,–
c1ccc2c(c1)ccc1ccccc12,inactive,–
Cc1cccc(O)c1,inactive,–
c1ccc(OCCOc2ccccc2)cc1,inactive,–
CC(O)COCC(C)O (stereo not given),inactive,–
CC(=O)CC(=O)Nc1ccccc1,inactive,–
CCCCC(CC)COC(=O)CCCCC(=O)OCC(CC)CCCC (stereo not given),inactive,–
CC(C)c1ccc(S(=O)(=O)O)cc1,inactive,–
OCc1cccnc1,inactive,–
COc1cc(Cc2cnc(N)nc2N)cc(OC)c1OC,inactive,–
CCCCCC1=CCCC1=O,inactive,–
O=S(=O)(O)c1ccc2ccccc2c1,inactive,–
CCCCCCCCCCCCS,inactive,–
OC[C@H]1O[C@@](CO)(O[C@H]2O[C@H](CO)[C@@H](O)[C@H](O)[C@H]2O)[C@@H](O)[C@@H]1O,inactive,–
O=C(O)c1cc(O)c(O)c(O)c1,inactive,–
O=C(O)CCCC[C@@H]1SC[C@@H]2NC(=O)N[C@@H]21,inactive,–
